Consider seven sequences from paper PMC7862700, “An all-to-all approach to the identification of sequence-specific readers for epigenetic DNA modifications on cytosine”.

Holding throughout (test): DAPPL (digital affinity profiling via proximity ligation, sequencing); 10 mM Tris-HCl pH 7.5, 50 mM NaCl, 1 mM DTT, 4% glycerol, room temperature, 30 min; GST-TFs on glutathione beads, 16-mer random dsDNA library, 0.1% formaldehyde crosslink after washing; high values mean tight binding
What all share (settings): protein: recombinant; tags: N-terminal GST; dsDNA, one strand shown

Assay [1] concerns the target T1, ERF (Homo sapiens, UniProt P50548 1-548).
T1 sequence: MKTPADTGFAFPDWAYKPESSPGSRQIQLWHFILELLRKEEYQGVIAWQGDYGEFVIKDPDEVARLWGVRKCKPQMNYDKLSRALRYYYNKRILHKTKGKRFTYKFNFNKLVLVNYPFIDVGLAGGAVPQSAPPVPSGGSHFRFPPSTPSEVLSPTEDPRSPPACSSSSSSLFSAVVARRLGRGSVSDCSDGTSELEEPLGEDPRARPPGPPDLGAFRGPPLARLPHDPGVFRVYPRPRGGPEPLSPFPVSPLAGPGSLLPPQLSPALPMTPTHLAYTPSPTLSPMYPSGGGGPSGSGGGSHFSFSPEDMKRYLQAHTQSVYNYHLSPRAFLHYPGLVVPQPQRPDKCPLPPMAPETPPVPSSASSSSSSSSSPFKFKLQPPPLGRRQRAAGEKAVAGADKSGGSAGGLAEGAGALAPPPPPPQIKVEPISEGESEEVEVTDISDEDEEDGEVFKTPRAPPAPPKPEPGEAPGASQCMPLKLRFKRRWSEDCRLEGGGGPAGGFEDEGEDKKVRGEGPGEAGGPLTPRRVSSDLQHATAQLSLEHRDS
The method in brief: (§1)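 Each value of binding signal is a hexamer's read frequency for a factor divided by the same hexamer's frequency in the tag-only sample. Barcoded, bead-captured GST fusions of human transcription factors made in yeast were pooled with that sample and incubated with 200 nmole of a random double-stranded 16-mer DNA library in Tris/NaCl/DTT/glycerol buffer at room temperature for 30 min. Washing, 0.1% formaldehyde crosslinking, proximity ligation, PCR and Illumina NextSeq500 sequencing followed.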

Assay [2] deals with T2, ETV3L (Homo sapiens, UniProt Q6ZN32 1-361).
T2 sequence: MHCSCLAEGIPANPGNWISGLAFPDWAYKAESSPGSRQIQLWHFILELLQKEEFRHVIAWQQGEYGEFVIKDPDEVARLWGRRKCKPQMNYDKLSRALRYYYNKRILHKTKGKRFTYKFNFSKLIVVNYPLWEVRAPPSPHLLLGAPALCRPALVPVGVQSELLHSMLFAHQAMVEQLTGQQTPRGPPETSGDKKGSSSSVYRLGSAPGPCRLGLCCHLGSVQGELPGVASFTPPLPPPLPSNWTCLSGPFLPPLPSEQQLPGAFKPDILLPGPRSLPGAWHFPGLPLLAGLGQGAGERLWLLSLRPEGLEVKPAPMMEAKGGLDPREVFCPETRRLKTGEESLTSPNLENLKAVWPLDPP
The method in brief: as §1

In assay [3] the target is T3, ETS2 (Homo sapiens, UniProt P15036 1-469).
T3 sequence: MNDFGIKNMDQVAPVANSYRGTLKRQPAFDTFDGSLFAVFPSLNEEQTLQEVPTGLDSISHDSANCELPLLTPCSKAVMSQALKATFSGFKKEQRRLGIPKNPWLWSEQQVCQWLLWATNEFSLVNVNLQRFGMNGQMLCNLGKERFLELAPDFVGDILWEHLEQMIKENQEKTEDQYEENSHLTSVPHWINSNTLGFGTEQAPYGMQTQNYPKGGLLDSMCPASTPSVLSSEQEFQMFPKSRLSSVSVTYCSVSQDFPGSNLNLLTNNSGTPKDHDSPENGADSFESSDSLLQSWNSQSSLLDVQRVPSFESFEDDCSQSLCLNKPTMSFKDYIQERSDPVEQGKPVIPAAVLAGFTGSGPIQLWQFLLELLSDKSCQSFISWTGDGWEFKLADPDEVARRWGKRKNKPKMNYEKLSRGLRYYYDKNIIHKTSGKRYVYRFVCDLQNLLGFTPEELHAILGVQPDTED
The procedure, abridged:
as §1

In assay [4] the target is T4, SPDEF (Homo sapiens, UniProt O95238 1-335).
T4 sequence: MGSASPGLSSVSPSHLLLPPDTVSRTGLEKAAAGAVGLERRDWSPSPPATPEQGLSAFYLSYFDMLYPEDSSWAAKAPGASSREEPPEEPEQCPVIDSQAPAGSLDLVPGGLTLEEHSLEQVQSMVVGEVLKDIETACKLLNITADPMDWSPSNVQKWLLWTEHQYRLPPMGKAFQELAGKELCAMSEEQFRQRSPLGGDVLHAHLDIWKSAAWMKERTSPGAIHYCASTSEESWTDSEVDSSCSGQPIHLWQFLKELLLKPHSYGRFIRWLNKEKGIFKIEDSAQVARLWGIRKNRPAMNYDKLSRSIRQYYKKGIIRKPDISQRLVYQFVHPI
The procedure, abridged: as §1

The target in assay [5] is T5, ELF5 (Homo sapiens, UniProt Q9UKW6-2 1-255).
T5 sequence: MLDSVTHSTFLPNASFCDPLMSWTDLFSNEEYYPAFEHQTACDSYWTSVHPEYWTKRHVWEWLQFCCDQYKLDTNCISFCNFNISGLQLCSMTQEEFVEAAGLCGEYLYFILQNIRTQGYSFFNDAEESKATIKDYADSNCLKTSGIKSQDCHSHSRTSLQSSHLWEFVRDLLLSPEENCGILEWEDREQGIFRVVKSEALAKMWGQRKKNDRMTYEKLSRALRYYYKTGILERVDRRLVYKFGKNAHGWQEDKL
The procedure, abridged:
as §1

Assay [6] concerns the target T6, ETV3 (Homo sapiens, UniProt P41162-2 1-143).
T6 sequence: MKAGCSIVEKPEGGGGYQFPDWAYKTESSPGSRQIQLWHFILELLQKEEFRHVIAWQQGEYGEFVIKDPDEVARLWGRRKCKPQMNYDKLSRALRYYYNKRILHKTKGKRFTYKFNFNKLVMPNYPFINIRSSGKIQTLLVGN
The method in brief:
as §1

Assay [7] deals with ETV6 (Homo sapiens, UniProt P41212 1-452). The method in brief: as §1
ETV6, sequence (P41212 whole entry): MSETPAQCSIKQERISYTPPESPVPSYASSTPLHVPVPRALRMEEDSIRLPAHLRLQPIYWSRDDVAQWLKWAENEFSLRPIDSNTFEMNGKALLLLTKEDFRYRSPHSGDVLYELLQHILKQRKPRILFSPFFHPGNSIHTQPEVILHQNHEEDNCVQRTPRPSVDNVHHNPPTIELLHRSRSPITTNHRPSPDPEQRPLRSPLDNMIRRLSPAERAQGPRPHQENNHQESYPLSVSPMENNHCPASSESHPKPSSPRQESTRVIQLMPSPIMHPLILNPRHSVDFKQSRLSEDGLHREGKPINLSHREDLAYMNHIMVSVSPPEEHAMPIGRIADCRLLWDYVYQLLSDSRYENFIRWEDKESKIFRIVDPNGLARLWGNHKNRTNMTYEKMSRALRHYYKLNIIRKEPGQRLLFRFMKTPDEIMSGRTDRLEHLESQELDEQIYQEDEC

Regarding TCTACA, the binding signal in assay [1] was 1.31 fold enrichment (6-mer frequency, TF over GST control); in assay [2] it was 1.21 fold enrichment (6-mer frequency, TF over GST control); in assay [3] it was 1.29 fold enrichment (6-mer frequency, TF over GST control); in assay [4], 1.27 fold enrichment (6-mer frequency, TF over GST control); in assay [5], 1.19 fold enrichment (6-mer frequency, TF over GST control); in assay [6], 1.18 fold enrichment (6-mer frequency, TF over GST control). For the same sequence, the binding signal in assay [7] is 1.19 fold enrichment (6-mer frequency, TF over GST control).

Consider CTGTGC, for which the binding signal in assay [1] is 1.12 fold enrichment (6-mer frequency, TF over GST control); in assay [2] it was 1.13 fold enrichment (6-mer frequency, TF over GST control); in assay [3] it was 1.18 fold enrichment (6-mer frequency, TF over GST control); in assay [4], 1.12 fold enrichment (6-mer frequency, TF over GST control); in assay [5], 1 fold enrichment (6-mer frequency, TF over GST control); in assay [6] it was 1.19 fold enrichment (6-mer frequency, TF over GST control). Moreover, the binding signal in assay [7] was 1.22 fold enrichment (6-mer frequency, TF over GST control).

For GGTCTA, the binding signal in assay [1] was 1.07 fold enrichment (6-mer frequency, TF over GST control); in assay [2] it was 1.11 fold enrichment (6-mer frequency, TF over GST control); in assay [3] it was 1.05 fold enrichment (6-mer frequency, TF over GST control); in assay [4] it was 1.08 fold enrichment (6-mer frequency, TF over GST control); in assay [5] it was 1.04 fold enrichment (6-mer frequency, TF over GST control); in assay [6] it was 1.05 fold enrichment (6-mer frequency, TF over GST control). The binding signal in assay [7] was 1.04 fold enrichment (6-mer frequency, TF over GST control).

GATACG: the binding signal in assay [1] was 1.12 fold enrichment (6-mer frequency, TF over GST control); in assay [2], 1.1 fold enrichment (6-mer frequency, TF over GST control); in assay [3], 1.11 fold enrichment (6-mer frequency, TF over GST control); in assay [4], 1.35 fold enrichment (6-mer frequency, TF over GST control); in assay [5], 1.1 fold enrichment (6-mer frequency, TF over GST control); in assay [6] it was 1.12 fold enrichment (6-mer frequency, TF over GST control). In addition, the binding signal in assay [7] was 1.09 fold enrichment (6-mer frequency, TF over GST control).

Take ATGCTG: the binding signal in assay [1] is 1.16 fold enrichment (6-mer frequency, TF over GST control); in assay [2], 1.13 fold enrichment (6-mer frequency, TF over GST control); in assay [3] it was 1.18 fold enrichment (6-mer frequency, TF over GST control); in assay [4] it was 1.11 fold enrichment (6-mer frequency, TF over GST control); in assay [5], 1 fold enrichment (6-mer frequency, TF over GST control); in assay [6], 1.09 fold enrichment (6-mer frequency, TF over GST control). Besides, the binding signal in assay [7] was 1.08 fold enrichment (6-mer frequency, TF over GST control).

For CGCTAG, the binding signal was 1.08 fold enrichment (6-mer frequency, TF over GST control) in assay [1]; 1.06 fold enrichment (6-mer frequency, TF over GST control) in assay [2]; 1.03 fold enrichment (6-mer frequency, TF over GST control) in assay [3]; 1.08 fold enrichment (6-mer frequency, TF over GST control) in assay [4]; 1.05 fold enrichment (6-mer frequency, TF over GST control) in assay [5]; 1.04 fold enrichment (6-mer frequency, TF over GST control) in assay [7].

As to CACAAT, the binding signal in assay [1] is 1.18 fold enrichment (6-mer frequency, TF over GST control); in assay [2] it was 1.08 fold enrichment (6-mer frequency, TF over GST control); in assay [3] it was 1.13 fold enrichment (6-mer frequency, TF over GST control); in assay [4] it was 1.07 fold enrichment (6-mer frequency, TF over GST control); in assay [5], 1.06 fold enrichment (6-mer frequency, TF over GST control); in assay [6], 1.12 fold enrichment (6-mer frequency, TF over GST control). Also, in assay [7], the binding signal is 1.09 fold enrichment (6-mer frequency, TF over GST control).
